HSP90 inh = HSP90 inhibitors, primary screen, cell lysate, luminescence | Heat shock protein HSP 90 (rabbit reticulocyte lysate; luciferase refolding) | Rabbit reticulocyte lysate, luciferase refolding luminescence, 3 h | inhibition, % at 5.6 µM | actives 0.91% (n = 290,000) | AID 1789, 2009;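 active = inhibition above the screen-wide mean plus 3 SD, computed separately per campaign, cut at about 16% in these data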;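 also: 0% = DMSO wells and 100% = 60 µM geldanamycin wells; inhibitors lower the luminescence because luciferase stays unfolded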
HSF1 inhib = HSF1 inhibitors in luciferase reporter cells, primary screen, cell-based, NIH3T3, luminescence | NIH3T3-HGL HSE-luciferase, MG132-induced, luminescence 8 h; hits give low values | activity change, negative = inhibition, % at 7.5 µM (by protocol) | actives 0.77% (n = 300,000) | AID 2098, 2009;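 active = more than half of replicate wells show activity change below -50%, luminescence cut by over half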;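 also: luciferase reports HSF-1 transcriptional activity via heat shock element; 0% = median of DMSO wells and -100% = zero luminescence signal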
HSF-1 act = HSF-1 activators, primary screen, NIH3T3-HGL cells, MG132 stress, luminescence, single point; NIH3T3-HGL HSF-1 luciferase reporter, 8 h; 100% = twice DMSO control signal; activation, % at 9 µM; actives 1.7% (n = 300,000); AID 504408, 2011;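 active = mean replicate activation of at least 50% with a set share of replicates each reaching 50%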;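 also: 0% = median of the neutral control wells and 100% = twice that signal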
AHR activator = AHR activators, primary screen, cell-based, luminescence, luciferase reporter, human | AHR-responsive luciferase reporter cells | activation, % at 5 µM | actives 2.5% (n = 320,000); in the data active = activation above about 47%;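 also: 0% = vehicle wells and 100% = reference agonist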
Target sequence (P35869 whole entry, looked up): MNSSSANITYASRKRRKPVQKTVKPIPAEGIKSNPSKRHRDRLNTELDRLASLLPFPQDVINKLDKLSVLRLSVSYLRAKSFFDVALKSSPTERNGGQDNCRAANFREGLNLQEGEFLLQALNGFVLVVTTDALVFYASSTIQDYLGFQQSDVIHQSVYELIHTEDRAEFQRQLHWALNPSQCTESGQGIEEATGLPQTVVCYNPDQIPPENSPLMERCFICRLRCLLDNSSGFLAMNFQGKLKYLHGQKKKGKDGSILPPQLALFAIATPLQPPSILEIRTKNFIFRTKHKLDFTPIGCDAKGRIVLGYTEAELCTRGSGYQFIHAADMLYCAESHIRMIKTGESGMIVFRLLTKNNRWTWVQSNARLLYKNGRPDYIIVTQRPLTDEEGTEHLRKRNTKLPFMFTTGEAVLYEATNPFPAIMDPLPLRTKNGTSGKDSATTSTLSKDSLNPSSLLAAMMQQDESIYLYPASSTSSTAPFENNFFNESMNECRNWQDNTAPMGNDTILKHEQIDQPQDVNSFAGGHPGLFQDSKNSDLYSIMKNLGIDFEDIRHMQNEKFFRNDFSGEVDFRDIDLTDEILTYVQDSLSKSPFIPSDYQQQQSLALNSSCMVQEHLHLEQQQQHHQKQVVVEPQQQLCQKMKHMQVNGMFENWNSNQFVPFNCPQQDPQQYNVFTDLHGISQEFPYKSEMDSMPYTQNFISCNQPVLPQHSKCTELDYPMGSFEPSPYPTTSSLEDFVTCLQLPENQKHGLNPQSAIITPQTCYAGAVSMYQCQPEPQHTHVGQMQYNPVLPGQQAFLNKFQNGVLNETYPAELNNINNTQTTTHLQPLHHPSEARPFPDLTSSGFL
FXN GAA850 act = FXN promoter activators, primary screen, cell-based, luciferase luminescence, HEK293 lucGAA850; actives 0.56% (n = 360,000); HEK293 lucGAA850 FXN promoter luciferase reporter, 24 h; percent of 10 µM SAHA response; AID 540364, 2011; activation, % at 6 µM;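 active = activation above the average of all compounds screened plus 3 SD, cutoff fixed separately per campaign, cut at about 7.5% in these data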;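 also: 0% = DMSO wells and 100% = 10 µM SAHA wells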
NR0B1 inh = DAX1 (NR0B1) inhibitors, primary screen, cell-based, HEK293, Gal4-DAX1, luciferase luminescence; actives 0.99% (n = 340,000); HEK293 Gal4-DAX1 luciferase reporter; inhibition, % at 6.75 µM;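 active = inhibition above the mean over all tested compounds plus 3 SD, cut at about 4.2% in these data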;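 also: 0% = DAX1-transfected cells with DMSO and 100% = empty-vector control cells with DMSO; inhibition shows as a rise in luminescence from relieved DAX1 repression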
Starred values were filed as active, the others as inactive. Shown are actives, neighbours in structure and some others; about 5.9% of the full set was active somewhere.

Screening Cc1cc2c(C)ccc(C)c2nc1SCC(=O)c1cccs1 returned HSP90 inh 0, HSF1 inhib 1, HSF-1 act 6, AHR activator 58*, FXN GAA850 act 3 and NR0B1 inh 0.
`Cc1ccc2cc(C)c(SCC(=O)NCc3ccco3)nc2c1` gave HSP90 inh 4, HSF1 inhib 9, HSF-1 act 7, AHR activator 7, FXN GAA850 act 0 and NR0B1 inh 0.
`CC1CN(C(=O)c2ccccc2OCc2ccc(Cl)cc2Cl)CC(C)O1` (stereo not given) gave AHR activator 2, FXN GAA850 act -2 and NR0B1 inh 0.
O=C(CNS(=O)(=O)c1ccccc1)OCC(=O)c1c[nH]c2ccccc12 was read as AHR activator 47*, FXN GAA850 act 2 and NR0B1 inh 1.
Screening Clc1ccccc1CNCC1CCCO1 (stereo not given) returned HSP90 inh 2, HSF1 inhib -2, HSF-1 act 10, AHR activator 2, FXN GAA850 act 1 and NR0B1 inh 5.9*.
For CC(CNC(=O)CCc1nnc(CCC2CCCCC2)o1)c1ccccc1 (stereo not given) the results were HSP90 inh -4, HSF1 inhib 4, HSF-1 act 19, AHR activator 4, FXN GAA850 act 1 and NR0B1 inh 5.6*.
For COc1ccc(NC(=O)/C(Cl)=C(/Cl)S(=O)Cc2ccccc2)cn1 (stereo not given) the results were HSP90 inh 6, HSF1 inhib -93*, HSF-1 act -93, AHR activator -13, FXN GAA850 act -15 and NR0B1 inh -4.
For COc1cccc(NC(=O)CN(C)C(C)C(=O)Nc2ccc(C(C)=O)cc2)c1 (stereo not given) the results were HSP90 inh -3, HSF1 inhib 3, HSF-1 act 12, AHR activator 5, FXN GAA850 act 2 and NR0B1 inh 6.8*.
For Cn1cncc1C#Cc1c(C=O)[nH]c2ccccc12 the results were AHR activator 68*, FXN GAA850 act -4 and NR0B1 inh 0.
COc1ccc2c(c1OC)C(=O)N(c1cccc(NC(C)=O)c1)C2 was read as HSP90 inh -1, HSF1 inhib 13, HSF-1 act 19, AHR activator -2, FXN GAA850 act 5 and NR0B1 inh 0.
CCOC(=O)c1cnc(SCC(=O)N2CCN(C(=O)c3ccco3)CC2)nc1N was read as HSP90 inh 2, HSF1 inhib 0, HSF-1 act -8, AHR activator -1, FXN GAA850 act 1 and NR0B1 inh 1.
O=C(O)c1ccccc1N(c1ccccc1)c1ccccc1 was read as HSF1 inhib 14, HSF-1 act 42, AHR activator -2 and FXN GAA850 act -1.
Screening COc1cc(/C=C2\SC(N)=NC2=O)cc(Cl)c1O returned HSP90 inh -1, HSF1 inhib -5, HSF-1 act -10, AHR activator 1, FXN GAA850 act 0 and NR0B1 inh 4.4*.
For Cc1csc2ncc(C(=O)NCCC(c3ccccc3)c3ccccc3)c(=O)n12 the results were HSP90 inh 0, HSF1 inhib 1, HSF-1 act -16, AHR activator 2, FXN GAA850 act 0 and NR0B1 inh 0.
COc1cc(=O)[nH]c(SC(C)C(=O)Nc2cccc3ccccc23)n1 (stereo not given) was read as HSP90 inh 2, HSF1 inhib -3, HSF-1 act -14, AHR activator 11, FXN GAA850 act 1 and NR0B1 inh -1.
Screening C=CCNC(=O)C12CCC(C)(C(=O)[C@H]1Br)C2(C)C (stereo not given in full) returned HSP90 inh 4, HSF1 inhib -8, HSF-1 act -10, AHR activator 0, FXN GAA850 act -1 and NR0B1 inh 6.9*.
For C=CCn1c(SCC(C)=O)nnc1-c1ccc2ncccc2c1 the results were HSP90 inh 1, HSF1 inhib -7, HSF-1 act -4, AHR activator 0, FXN GAA850 act 0 and NR0B1 inh 4.9*.
COc1cccc(-c2nn(-c3ccccc3)cc2CO)c1 was read as HSP90 inh -3, HSF1 inhib 4, HSF-1 act 14, AHR activator 1, FXN GAA850 act 4 and NR0B1 inh 4.
Screening Cc1n[nH]c(=O)n1-c1ccc(C(C)(C)C)cc1 returned HSP90 inh -1, HSF1 inhib -3, HSF-1 act -7, AHR activator 0, FXN GAA850 act 0 and NR0B1 inh 0.
`CCCc1nnc(SCC(=O)NC2CC2)n1CC` gave HSP90 inh -2, HSF1 inhib -3, HSF-1 act 36, AHR activator 0, FXN GAA850 act -2 and NR0B1 inh 1.
O=C(Nc1ccc(O)c(-c2nc3ccccc3s2)c1)c1cccs1 was read as HSP90 inh 2, HSF1 inhib 2, HSF-1 act 4, AHR activator 74*, FXN GAA850 act 0 and NR0B1 inh 0.
Screening Cn1c(=O)n(CC(N)=O)c2ccccc21 returned HSP90 inh 1, HSF1 inhib -4, HSF-1 act 25, AHR activator 0, FXN GAA850 act 2 and NR0B1 inh 1.
For O=[N+]([O-])c1ccccc1C1Nc2cccc3cccc(c23)N1 the results were HSP90 inh 2, HSF1 inhib 9, HSF-1 act 15, AHR activator 75*, FXN GAA850 act 2 and NR0B1 inh 1.
`CCCC1(C(=O)O)NC(c2ccc(OC)cc2O)C2C(=O)N(c3ccc(OC)cc3)C(=O)C21` (stereo not given) gave HSP90 inh -4, HSF1 inhib -1, HSF-1 act -7, AHR activator 1, FXN GAA850 act -1 and NR0B1 inh 2.
`Cc1ccc(S(=O)(=O)N(CCC(=O)N2CCOCC2)c2ccccc2)cc1` gave FXN GAA850 act -1 and NR0B1 inh 1.
Cc1nc(-c2ccc3c(c2)OCCO3)cs1 was read as HSP90 inh 4, HSF1 inhib 24, HSF-1 act 23, AHR activator -2, FXN GAA850 act 6 and NR0B1 inh 1.
Screening N#C/C(=C/c1ccc(Br)o1)C(N)=O returned HSP90 inh -3, HSF1 inhib -92*, HSF-1 act -92, AHR activator 5, FXN GAA850 act -3 and NR0B1 inh -2.
For CCOC(=O)Nc1nnc(/C=C/c2ccc(OC)cc2)s1 the results were HSP90 inh 3, HSF1 inhib 0, HSF-1 act 21, AHR activator 74*, FXN GAA850 act 3 and NR0B1 inh 0.

Bioassay records deposited in PubChem BioAssay by several laboratories.
